Assay results as given in PubChem BioAssay (NCI).
About 83,000 compounds went through this panel and 20% of them were active in at least one assay; those are over-represented in the sample as a whole.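 Step 1: grow cells in 96-well plates. Step 2: add test compound at a single concentration. Step 3: incubate 48 h. Step 4: record percent growth.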 Values without a mark were called inactive. The source made the active and inactive calls. The calls were made as follows: active = growth percent below 10; inactive = the rest.

Columns and labels:
Experiment in all cases: NCI-60 one-dose screen, 48 h (100 = growth as untreated, 0 = no growth, -100 = all killed)
Settings in all cases: 10 µM unless noted
[1] = tested on: SR leukemia
[2] = tested on: RPMI-8226 leukemia
[3] = tested on: OVCAR-8 ovarian
[4] = tested on: OVCAR-5 ovarian
[5] = tested on: OVCAR-4 ovarian
[6] = tested on: SK-OV-3 ovarian
[7] = tested on: IGROV1 ovarian
[8] = tested on: HS 578T breast
[9] = tested on: NCI/ADR-RES ovarian
[10] = tested on: OVCAR-3 ovarian

SMILES | growth [1] | growth [2] | growth [3] | growth [4] | growth [5] | growth [6] | growth [7] | growth [8] | growth [9] | growth [10]
CC[n+]1c(C)ccc2cc(C)ccc21 | 94.4% | 101% | 88.4% | 109% | 106% | 97.8% | 104% | 112% | 104% | 
O=C(CBr)OCc1ccc([N+](=O)[O-])o1 | 88.1% | 86.3% | 96.9% | 101% | 77.9% | 105% | 10.5% | 106% | 101% | 
CCCCCCCCCCCCCCCCC(=O)O.CCCCCCCCCCCCCCCCCC(=O)O.CCCCCCCCCCCCCCCCCC(=O)O.CCCCCCCCCCCCCCCCCC(=O)O.CCCCCCCCCCCCCCCCCC(=O)O.CO[CH-]OC12COC1CC(O)C1(C)C(O)C(OC(C)O)C3=C(C)C(OC(=O)C(O)C([NH-])c4ccccc4)CC(O)(C(OC(=O)c4ccccc4)C21)C3(C)C.[Cu+].[Zn].[Zn].[Zn].[Zn].[Zn] (stereo not drawn) | 37.4% | 22.4% | 45.4% | 24.9% | 40.1% | 39.4% | 33.4% | 10.5% | 42.4% | 
CC1(C)CC(=O)C2=C(C1)Oc1nc(N)c(C#N)c(N)c1C2c1ccc(F)cc1 (stereo not drawn) | 55.3% | 163% | 106% | 105% | 102% | 115% | 500% | 103% | 122% | 
CCCCCCCCc1ccc(OCCOCC[N+](C)(C)CC)cc1 (tested in a mixture with another compound) | 37.7% | 8.79% (active) | 48.4% | 76% | 20.7% | 78.5% | 33.8% | 37.7% | 107% | 
CCCCCCCCCCC(C[N+](C)(C)C/C=C/c1ccccc1)C(O)c1ccccc1 (stereo not drawn) | -46.2% (active) | -50.8% (active) | 20.5% | 42.6% | 8.79% (active) | 53.1% | -70.9% (active) | 49% | 97.6% | 
CC(=O)O.[In] | 93.4% | 102% | 102% | 105% | 114% | 103% | 106% |  | 107% | 116%
NC(N)=N/N=C/c1cccc(Br)c1 | 104% | 95.3% | 110% | 104% | 91.6% | 91.4% | 86.4% |  | 103% | 99.8%
COc1cc(OC)c(NC(=O)n2ncc3cc(Nc4ncnc5ccccc45)ccc32)cc1Cl | 89.6% | 101% | 110% | 74.2% | 99.8% | 110% | 56.4% | 112% | 97.3% | 
COc1ccc(/C(=C(\c2ccccc2)[N+](=O)[O-])c2ccc(OCCN3CCCC3)cc2)cc1 | 21.8% | 37% | 92.6% | 75.3% | 81.8% | 99% |  |  | 84.3% | 100%
COC(=O)/C=C/c1cc(O)c2oc(-c3ccc(O)c(O)c3)c(C(=O)OC)c2c1 | 22% | -16.8% (active) | 18.5% | 43.6% | 42.8% |  | 32.4% | 18.3% | -3.33% (active) | 11.7%
COC(=O)Nc1nc2ccc(C(=O)c3ccccc3N(C)C3COC3)cc2[nH]1 | 35.6% | -8.33% (active) | 34.7% | 57% | 75.8% |  | 58.6% | 22.5% | 53.3% | 14.6%
CC(=O)Nc1nc(C)c(C(=O)NNS(=O)(=O)c2ccccc2)s1 | 155% | 135% | 101% | 106% | 112% | 109% | 9.33% (active) | 112% | 118% | 
NCCCOc1cc2ccccc2cc1C(=O)Nc1ccc(Cl)cc1OC(=O)c1cc2ccccc2cc1OCCCN | -47.5% (active) | -46.6% (active) | -77% (active) | -92.7% (active) | -74.4% (active) | -90.8% (active) |  | -46.8% (active) | -61.5% (active) | 
CCCCCCCCC1OC1CCCCCCCC(=O)O (stereo not drawn) | 101% | 98.4% | 101% | 108% | 115% | 95.3% |  | 98.6% | 104% | 108%
O=c1c(N=Nc2nccs2)c(-c2ccccc2)[nH]n1-c1nc(-c2ccccc2)cs1 | 33.4% | 16.1% | 28.1% | 98.9% | 39.5% | 23.5% | 44.2% | 38.4% | 10.1% | 
COc1ccc(Cn2cc3c(c2-c2ccc(O)cc2)CCc2cnoc2-3)cc1 | 11.5% | 26.6% | 34.9% | 41.2% | 48.4% | 12% | 19.7% | 5.28% (active) | -1.58% (active) | 
Cc1ccc(S(=O)(=O)NC(CCC(=O)Nc2ccccc2)C(=O)Nc2ccccc2)cc1 (stereo not drawn) | 4.65% (active) | -17.1% (active) | -10.9% (active) | -8.85% (active) | -4.83% (active) |  | -25.1% (active) | 2.98% (active) | -24.7% (active) | -42% (active)
COc1cc(/C(=C2/O[C@@H]([C@H]3COC(C)(C)O3)[C@H]3OC(C)(C)O[C@@H]23)c2ccc3c(c2)OCO3)cc(OC)c1OC | 80.9% | 73.7% | 4.49% (active) | 59.2% | 58.1% | 63.1% |  |  | 44.4% | 74.8%
C/C(CCC(=O)O)=N/Nc1ccc([N+](=O)[O-])cc1 | 40.6% | 51.9% | 70.4% | 68.1% | 66.3% |  | 103% | 92.9% | 49.6% | 89.9%
Oc1ccccc1/C=N/N=C/c1c(O)ccc2ccccc12 | 55.4% | 96.6% | 80.6% | 102% | 85.4% | 90.8% | 47.9% | 101% | 92.5% | 
Nc1nc(-c2cccc(Br)c2)cc(-c2cc3ccccc3oc2=O)n1 | 89.6% | 98.7% | 97.2% | 106% |  | 97.8% | 67.2% | 87.3% | 105% | 99.6%
O=C(N/N=C\c1ccc(-c2ccc(Br)cc2)o1)c1cc2oc(-c3cccc(C(F)(F)F)c3)cc2[nH]1 | -3.49% (active) | 98.4% | 103% | 88.4% | 106% | 115% | 130% | 81.1% | 96% | 
CC(C)OC(=O)[C@H](C)N[P@@](=O)(OC[C@@]1(C)O[C@@H](n2cc(F)c(N)nc2=O)C[C@@H]1O[P@](=O)(N[C@@H](C)C(=O)OC(C)C)Oc1ccccc1)Oc1ccccc1 | 124% | 105% | 79.4% | 110% | 112% |  | 94.4% | 85.6% | 103% | 102%
CC1(C)Oc2cc3oc(=O)ccc3cc2C[C@@H]1OCCOS(=O)(=O)c1ccc(C#N)cc1 | 107% | 91.9% | 92.7% | 97.9% | 88% |  | 100% | 89.7% | 96.1% | 96%
O=C1c2ccccc2CCc2ccccc21 | 104% | 108% | 99.3% | 93.7% | 104% |  | 93% | 105% | 101% | 103%
COC(=O)c1ccc2[nH]c(O)c(C(=Nc3ccc(N(C)C(=O)CN4CCN(C)CC4)cc3)c3cccc(OC)c3)c2c1 | -3.85% (active) | 4.7% (active) | 23.7% | 33.8% | 25.4% | -0.652% (active) | 1.75% (active) | 6.7% (active) | 99.5% | 
O=C1CSC(c2ccccc2Cl)N1c1nnc(-c2ccncc2)o1 (stereo not drawn) | 96% | 86% | 103% | 94.1% | 97.8% |  | 89% | 109% | 92.3% | 108%
Cc1c([C@H](C(Cl)Cl)[C@H](O)[C@H]2C[C@H](C)C(=O)O2)ccc2c1C(=O)[C@H]1[C@H]2C[C@@H](Br)[C@@]23O[C@@H](CO[C@H]2O)CC13C (stereo partly drawn) | 11.9% | 26.7% | 5.88% (active) | 55.6% | 38.6% |  | 36.5% | -23.2% (active) | 30.8% | -56.5% (active)
